Values joined by “and” are separate entries in the source; they are usually repeats but may differ in a detail not shown here. Identical values can stand only once. About 2,000 (36%) of roughly 5,500 compounds were called active. Another 18% or so got no clear call; they are omitted. No stated cut-off is given here; in the data, active means normalized growth mostly below about 0.91 (no sharp cut-off); inconclusive means no clear call, values can overlap the other calls; inactive means mostly above about 0.92. The list shows a part of the results.
Assay: chemical genetic growth profiling, strain panel (AID 1159580);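 further: tested at 20 µM; growth read once vehicle control cultures reached saturation at 30 °C; 1 = growth at the plate median or of vehicle wells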
Details: S. cerevisiae deletion strains, growth OD

Measured: normalized growth

CC1(C)C(=O)[C@@H]2O[C@@H]2[C@@]2(C)C1C[C@@H](O)[C@]1(C)C2CC[C@@]2(C)[C@H](c3ccoc3)OC(=O)C3OC321 (stereo partly specified)
inactive: locus YAL021C, strain ccr4, stronger effect = lower value 0.981 | locus YAL026C, strain drs2, stronger effect = lower value 0.969 | locus YAL030W, strain snc1, stronger effect = lower value 0.982 | locus YBL061C, strain skt5, stronger effect = lower value 0.989 | locus YBR009C, strain hhf1, stronger effect = lower value 1 | locus YBR021W, strain FUR4, stronger effect = lower value 0.965 | locus YBR023C, strain chs3, stronger effect = lower value 0.998 | locus YBR171W, strain sec66, stronger effect = lower value 0.994 | locus YBR229C, strain ROT2, stronger effect = lower value 1 | locus YBR231C, strain swc5, stronger effect = lower value 0.995 | locus YBR279W, strain paf1, stronger effect = lower value 0.987 | locus YCL011C, strain gbp2, stronger effect = lower value 0.999 | locus YCL016C, strain dcc1, stronger effect = lower value 0.997 | locus YCL029C, strain bik1, stronger effect = lower value 0.988 | locus YCL061C, strain MRC1, stronger effect = lower value 1.01 | locus YCL069W, strain vba3, stronger effect = lower value 0.999 | locus YCR088W, strain abp1, stronger effect = lower value 1 | locus YDL005C, strain med2, stronger effect = lower value 0.987 | locus YDL035C, strain GPR1, stronger effect = lower value 0.998 | locus YDL040C, strain nat1, stronger effect = lower value 0.998 | locus YDL074C, strain BRE1, stronger effect = lower value 0.972 | locus YDL101C, strain DUN1, stronger effect = lower value 1 | locus YDL134C, strain PPH21, stronger effect = lower value 0.989 | locus YDL185W, strain tfp1, stronger effect = lower value 0.997 | locus YDL192W, strain arf1, stronger effect = lower value 0.988 | locus YDR001C, strain nth1, stronger effect = lower value 1 | locus YDR069C, strain doa4, stronger effect = lower value 0.999 | locus YDR101C, strain arx1, stronger effect = lower value 0.971 | locus YDR137W, strain rgp1, stronger effect = lower value 1 | locus YDR150W, strain NUM1, stronger effect = lower value 1 | locus YDR159W, strain sac3, stronger effect = lower value 0.998 | locus YDR162C, strain NBP2, stronger effect = lower value 1 | locus YDR195W, strain ref2 0.989 | locus YDR297W, strain sur2, stronger effect = lower value 0.99 | locus YDR318W, strain mcm21, stronger effect = lower value 0.974 | locus YDR334W, strain swr1, stronger effect = lower value 0.989 | locus YDR335W, strain msn5, stronger effect = lower value 0.987 | locus YDR388W, stronger effect = lower value 0.991 | locus YDR392W, strain spt3, stronger effect = lower value 0.984 | locus YDR502C, strain sam2, stronger effect = lower value 0.957 | locus YEL003W, strain gim4, stronger effect = lower value 1.01 | locus YEL037C, strain rad23, stronger effect = lower value 0.988 | locus YEL061C, strain CIN8 (second series), stronger effect = lower value 1 | locus YER015W, strain faa2, stronger effect = lower value 0.996 | locus YER016W, strain bim1, stronger effect = lower value 0.995 | locus YER110C, stronger effect = lower value 0.976 | locus YER111C, strain swi4, stronger effect = lower value 0.996 | locus YER155C, strain BEM2 (second series), stronger effect = lower value 1 | locus YER155C, strain BEM2, stronger effect = lower value 1 | locus YER167W, strain BCK2, stronger effect = lower value 1.01 | locus YFR010W, strain ubp6, stronger effect = lower value 1 | locus YGL078C, strain dbp3, stronger effect = lower value 0.985 | locus YGL086W, strain mad1, stronger effect = lower value 0.977 | locus YGL167C, strain pmr1, stronger effect = lower value 1.01 | locus YGL173C, strain kem1, stronger effect = lower value 1 | locus YGL227W, strain vid30, stronger effect = lower value 1 | locus YGL240W, strain doc1, stronger effect = lower value 1 | locus YGL248W, strain PDE1, stronger effect = lower value 0.998 | locus YGL253W, strain hxk2, stronger effect = lower value 1 | locus YGR135W, strain pre9, stronger effect = lower value 0.952 | locus YGR229C, strain SMI1, stronger effect = lower value 0.981 | locus YGR252W, strain gcn5, stronger effect = lower value 0.845 | locus YHR013C, strain ard1, stronger effect = lower value 0.993 | locus YHR027C, strain rpn1, stronger effect = lower value 0.997 | locus YHR030C, strain SLT2, stronger effect = lower value 1.02 and 0.977 | locus YHR079C, strain IRE1 (second series), stronger effect = lower value 0.991 | locus YHR079C, strain IRE1, stronger effect = lower value 0.986 | locus YHR094C, strain hxt1, stronger effect = lower value 0.989 | locus YHR129C, strain ARP1, stronger effect = lower value 1 | locus YHR142W, strain chs7, stronger effect = lower value 0.993 | locus YHR200W, strain rpn10, stronger effect = lower value 0.982 | locus YIL066C, strain RNR3, stronger effect = lower value 1.01 | locus YIL073C, strain SPO22, stronger effect = lower value 0.992 | locus YIL125W, strain kgd1, stronger effect = lower value 0.992 | locus YIR030C, strain dcg1, stronger effect = lower value 0.994 | locus YJL092W, strain hpr5, stronger effect = lower value 1 | locus YJL095W, strain BCK1 (second series), stronger effect = lower value 0.994 | locus YJL095W, strain BCK1, stronger effect = lower value 0.982 and 0.983 | locus YJL115W, strain asf1, stronger effect = lower value 0.989 | locus YJL129C, strain trk1, stronger effect = lower value 0.985 | locus YJL134W, strain LCB3, stronger effect = lower value 0.997 | locus YJL154C, strain vps35, stronger effect = lower value 0.999 | locus YJL164C, strain tpk1, stronger effect = lower value 0.981 | locus YJL166W, strain qcr8, stronger effect = lower value 0.983 | locus YJL168C, strain set2, stronger effect = lower value 0.985 | locus YJL187C, strain SWE1 (second series), stronger effect = lower value 0.984

— PubChem BioAssay AID1159580 (chemical genetic matrix, 2015)
